Test results as given in article PMC8384837, “Expanding the binding specificity for RNA recognition by a PUF domain”.

Each sequence was assayed against PUM1 PUF domain R5-DHL (Homo sapiens, UniProt Q14671 828-1176, C1007D;R1008H;Q1011L) (assay: yeast three-hybrid, YBZ-1, SC-Leu-His + 0.5 mM 3-AT, 4 days). Conditions: tags: N-Gal4 AD-HA kept; label: inside an RPR1-promoter hybrid RNA with tandem MS2 sites; ssRNA.
Sequence of PUM1 PUF domain R5-DHL (Q14671 828-1176 C1007D/R1008H/Q1011L): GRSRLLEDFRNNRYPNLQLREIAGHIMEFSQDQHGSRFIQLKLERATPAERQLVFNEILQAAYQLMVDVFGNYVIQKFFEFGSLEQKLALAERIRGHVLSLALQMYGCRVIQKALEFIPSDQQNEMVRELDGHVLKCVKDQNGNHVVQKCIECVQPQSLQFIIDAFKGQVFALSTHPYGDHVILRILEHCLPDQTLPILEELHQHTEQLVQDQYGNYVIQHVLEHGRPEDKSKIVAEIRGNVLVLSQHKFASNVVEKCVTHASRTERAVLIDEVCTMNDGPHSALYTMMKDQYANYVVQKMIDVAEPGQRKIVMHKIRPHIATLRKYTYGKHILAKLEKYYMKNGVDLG
How it was run: (§1)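 Sequencing with Illumina followed PCR amplification of the repeat regions from transformants grown four days on SC-Leu (input) or SC-Leu-His + 0.5 mM 3-AT (selection). The transformants were strain YBZ-1 with a LexA–MS2 coat fusion and a HIS3 reporter, carrying Pumilio-1 PUF domain libraries and matching RNA elements. The interaction score is the log change in variant frequency from input to selection, computed in log2 with a pseudocount of 1 for absent variants.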
“GGCUAGAACUAGUGGAUCCCCCGGCGCCCGGCGGCUCGAGCCCGGGUAAGUGUGAAUAGUCUGCAUGCCGCCGGGCGCCAUGCCUGCAGGUCGACUCUAGAAAACAUG” was tested, and the binding signal was 2.54 log2 enrichment (interaction score).
In the case of “GGCUAGAACUAGUGGAUCCCCCGGCGCCCGGCGGCUCGAGCCCGGGUAAGUGUCAAUAGUCUGCAUGCCGCCGGGCGCCAUGCCUGCAGGUCGACUCUAGAAAACAUG”, the binding signal is reported as 2.14 log2 enrichment (interaction score).
“GGCUAGAACUAGUGGAUCCCCCGGCGCCCGGCGGCUCGAGCCCGGGUAAGUGUAAAUAGUCUGCAUGCCGCCGGGCGCCAUGCCUGCAGGUCGACUCUAGAAAACAUG” was tested, and the binding signal was 3.58 log2 enrichment (interaction score).

These sequences were tested against PUM1 PUF domain R5-PRE (Homo sapiens, UniProt Q14671 828-1176, C1007P;Q1011E) in the same assay as above. Conditions: tags: N-Gal4 AD-HA kept; label: inside an RPR1-promoter hybrid RNA with tandem MS2 sites; ssRNA.
Sequence of PUM1 PUF domain R5-PRE (Q14671 828-1176 C1007P/Q1011E): as the sequence (Q14671 828-1176 C1007D/R1008H/Q1011L) above, with D180P, H181R, L184E counted along it
How it was run: as §1
With “GGCUAGAACUAGUGGAUCCCCCGGCGCCCGGCGGCUCGAGCCCGGGUAAGUGUGAAUAGUCUGCAUGCCGCCGGGCGCCAUGCCUGCAGGUCGACUCUAGAAAACAUG” the binding signal was 3.8 log2 enrichment (interaction score).
For “GGCUAGAACUAGUGGAUCCCCCGGCGCCCGGCGGCUCGAGCCCGGGUAAGUGUAAAUAGUCUGCAUGCCGCCGGGCGCCAUGCCUGCAGGUCGACUCUAGAAAACAUG”, the binding signal was 3.07 log2 enrichment (interaction score).
In the case of “GGCUAGAACUAGUGGAUCCCCCGGCGCCCGGCGGCUCGAGCCCGGGUAAGUGUUAAUAGUCUGCAUGCCGCCGGGCGCCAUGCCUGCAGGUCGACUCUAGAAAACAUG”, the binding signal is reported as 2.73 log2 enrichment (interaction score).
